Shown is part of a subset that was picked to be rich in hits.
Tg IFNy HTS – inhibitors of Toxoplasma gondii growth with IFN-gamma. Toxoplasma gondii growth in IFN-gamma-treated host cells; hits give low values. activity change, negative = inhibition, % (test concentration not listed). actives 3.8% (n = 69,000). AID 1259416; in the data active means activity change below about -70%, passing the limit was not always enough;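 further: host cells are HeLa cells infected with Toxoplasma gondii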
A number is an active result; 0 = inactive.

SMILES | Tg IFNy HTS
COCCN1CC2(CCN(C(C)=O)CC2)CC1COCC1CC1 (centres undefined) | 0
COc1ccc(S(=O)(=O)N2CCCc3ccccc32)cc1 | -113
CN(C)Cc1cnc2n1CCN(Cc1cccs1)CC2 | 0
Cn1cccc1-c1cc(C(=O)N2CCc3nc[nH]c3C2)[nH]n1 | 0
CC(C)CN1C(=O)CCc2cc(NC(=O)c3ccc4c(c3)OCO4)ccc21 | -77
Cc1ccc(S(=O)(=O)N2CCC3(CC3C(=O)Nc3cccc(F)c3)C2)cc1F (centres undefined) | 0
COc1cc(N2CC[C@]3(CCC[C@H](CN(C)C)O3)C2)ncn1 | 0
COC(=O)c1cc(C)nc2c1c(=O)n(Cc1nc(-c3cc(C)ccc3C)oc1C)c(=O)n2C | 0
O=C(C1CC1)N1C[C@H]2CNC[C@@]2(C(=O)NCCCc2ccccc2)C1 | 0
Cc1nc(C)c(C(=O)N2C[C@@H](c3ccccc3)[C@H](c3cc(C(F)F)n[nH]3)C2)o1 | -80
Cc1ccc(NC(=O)N2CCc3nc(-c4ccccc4)sc3C2)cc1C | 0
CCOc1ccc(C(=O)N2CCC3(CC2)NC(=O)c2cc(F)ccc2N3CC)cc1 | 0
COc1ccc(-c2ccccc2[C@@H]2[C@@H](C#N)N(C(=O)NC3CCCCC3)[C@H]2CO)cc1 | 0
CCc1nc(-c2nccn2CC2CC(=O)N(CC)C2)c(C)[nH]1 (centres undefined) | 0
COc1cccc(NC(=O)Nc2ccc3c(c2)C(=O)N(C)C[C@H](OC)[C@H](C)CN[C@@H](C)CO3)c1 | 0
Cc1nc2nc[nH]n2c(=O)c1CCC(=O)NCC1(c2cccc(F)c2)CCOCC1 | 0
Cc1ccc(N2CCO[C@H]3CN(C(=O)CO)CC[C@@H]3C2)nn1 | 0
CC1CCN(C(=O)c2ccc3c(c2)CCC(=O)N3C)CC1 | 0
CN1CCN(CCOc2ccc(C(=O)O)cc2)CC1 | 0
CCCNC(=O)N(C)C[C@@H]1Oc2cc(C#C[C@@H](C)O)ccc2S(=O)(=O)N([C@H](C)CO)C[C@H]1C | 0
Cn1ccc2c(-c3cc(N4CCCCC4)ncn3)ccnc21 | 0
Nc1ccc(OCCN2CCCCCC2)cc1 | 0
Cc1ccnc(NCCNC(=O)c2cc(C)[nH]n2)c1 | 0
COc1ccc(CC(=O)NCCc2csc(-c3cccc(F)c3)n2)cc1OC | 0
COc1ccc(-c2nnc(-c3nc(NCc4ccc(Cl)cc4)c4ccccc4n3)o2)cc1 | 0
SMILES | Tg IFNy HTS
Cc1ccc(CN2CCN(c3ncc(C)c(N(C)C)n3)CC2=O)cc1 | -85
CN(Cc1cccnc1)C1CCN(C(=O)c2ccccn2)C(C(=O)O)C1 (centres undefined) | -74
Cc1cccc(-c2nc(C)c(CCNC(=O)C(=O)Nc3c(C)cccc3C)s2)c1 | 0
Cc1ccc(N2CC[C@H]3OCC[C@]3(C(=O)NC(C)C)C2)nn1 | 0
Cc1cc(=O)oc2cc(CN3CCN4C(=O)CN(C)C(=O)C4C3)ccc12 (centres undefined) | 0
Cc1nc(C)c(C(=O)N(c2ccccc2)C(C(=O)NC2CCCC2)c2ccccc2)s1 (centres undefined) | 0
COc1ccc(-c2nc3c(s2)CN(C(=O)Nc2cc(C)ccc2C)CC3)cc1 | 0
Cn1ccn2ncc(C(=O)NCCC(=O)Nc3nccs3)c12 | 0
CCCCC(=O)N1CCC2(CC1)Nc1ccc(Cl)cc1-n1cccc12 | -108
CCc1nc(OCC(=O)NCc2ccc(SC)cc2)c2ccccc2n1 | 0
Cc1ccc(NC(=O)Cn2c(=O)cc(C(=O)N3CCCCC3)c3ccccc32)c(Cl)c1 | 0
OCC1(Cc2ccc(F)cc2)CCCN(c2ncnc3nc[nH]c23)C1 (centres undefined) | 0
CC(C)(C)OC(=O)N1CCCN(C(=O)Nc2ccc(C(F)(F)F)cc2)CC1 | -85.8
CC1CCN(S(=O)(=O)c2ccc3c(c2)CCC(=O)N3CC(=O)Nc2ccc(F)cc2F)CC1 | 0
COc1ncc(-c2ccc3nccc(-c4ccnnc4)c3c2)cc1NS(=O)(=O)c1ccc(F)cc1F | -77.6
Cc1ccc(OCc2ccc(C(=O)N3CCc4ccccc4C3)o2)cc1C | 0
O=c1sc2ccccc2n1CCCOc1ccccc1 | 0
O=C(c1c(O)cccc1O)N1CC(Oc2ccccc2F)C1 | 0
COc1ncccc1CN1CCC2(CC1)CC(COCC1CC1)N(C)C2 (centres undefined) | 0
COc1cccc(-c2nc3c(s2)CN(S(=O)(=O)c2ccc(Cl)cc2)CC3)c1 | 0
Cc1oc(C2CCN(S(=O)(=O)CCc3ccccc3)CC2)nc1C(=O)N1CCCCC1 | 0
CCOc1ccc(C2c3[nH]c4ccccc4c3CCN2C(=O)c2ccnn2C)cc1 (centres undefined) | 0
Cc1oc(-c2cccc(C(F)(F)F)c2)nc1CN(C)Cc1cnc(N)nc1 | 0
COc1ccccc1CNC(=O)CN1CCC(O)(c2ccccc2C)C1 (centres undefined) | 0
COc1ccc2c(c1)c(CC(C)NC(=O)c1cc(C)nc3onc(C)c13)cn2C (centres undefined) | 0

Screening results deposited in PubChem BioAssay by Broad Institute.
